# KAT2A inh: inhibitors of human GCN5L2 histone acetyltransferase. Q92830. GCN5L2 HAT assay, ThioGlo1 CoA-SH fluorescence. Potency, µM (top dose mostly 58.9 µM), most hits filed as inhibitors. 0.21% of 390,000 active. AID 504327
#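 qHTS, 1536-well. 20nM enzyme, pH 7.5 HEPES/EDTA/Tween-20 buffer; 15 min compound preinc., RT. Start: 75uM H3(1-25), 70uM AcCoA, 50uM ThioGlo1. Read Ex340/Em540 at t=0 (autofluorescence flag) and t=20 min.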
# PLK1 PBD block: PLK1 (human) polo-box domain binding inhibition; P53350; 2.8% of 360,000 active; Potency, µM, hits mostly inhibitors; Plk1 PBD binding of FITC phosphopeptide, fluorescence polarization; further: series mostly up to about 57 µM; nearly all actives have a fitted effect of over 65% in size
# Target sequence (P53350 whole entry, looked up, the tested form may be a part): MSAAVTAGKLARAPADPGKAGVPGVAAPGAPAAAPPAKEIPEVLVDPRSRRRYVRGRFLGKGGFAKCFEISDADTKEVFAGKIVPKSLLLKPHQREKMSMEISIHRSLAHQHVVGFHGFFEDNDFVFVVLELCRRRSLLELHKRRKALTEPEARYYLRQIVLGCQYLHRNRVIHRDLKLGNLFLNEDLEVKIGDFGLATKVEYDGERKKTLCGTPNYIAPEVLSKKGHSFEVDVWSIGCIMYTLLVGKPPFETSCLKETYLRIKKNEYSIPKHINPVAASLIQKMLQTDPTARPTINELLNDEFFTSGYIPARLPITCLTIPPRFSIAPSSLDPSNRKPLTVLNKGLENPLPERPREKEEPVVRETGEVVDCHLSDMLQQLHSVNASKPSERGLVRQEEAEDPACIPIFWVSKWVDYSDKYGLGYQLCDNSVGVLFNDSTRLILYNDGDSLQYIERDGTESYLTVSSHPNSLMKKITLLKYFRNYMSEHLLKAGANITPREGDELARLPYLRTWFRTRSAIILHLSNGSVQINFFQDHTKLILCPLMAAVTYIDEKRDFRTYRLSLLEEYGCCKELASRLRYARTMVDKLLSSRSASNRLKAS
# ALOX12 inh: inhibitors of human 12S-lipoxygenase ALOX12. purified 12hLO, xylenol orange hydroperoxide absorbance. Potency, µM (top dose mostly 108 µM), usual class: inhibitors. 1.1% of 580,000 active. P18054. AID 1671190
#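 Purified human 12hLO at 150 nM in 25 mM Hepes, 0.01% Triton X-100, pH 7.0, preincubated 15 min at room temperature with compound. Reaction started with 40 uM arachidonic acid, 30 min at room temperature. Hydroperoxide measured by Fe-xylenol orange, 573/405 nm absorbance ratio.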
# VDR inhibitor: inhibitors of human vitamin D receptor; P11473; VDR-SRC2-3 peptide fluorescence polarization, 2 h; Potency, µM, hits mostly inhibitors; 0.93% of 400,000 active
#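 After 23 nl compound addition and a short centrifugation, plates sat for 2 hours at ambient temperature; polarization of fluorescence then indicated loss of VDR binding to peptide SRC2-3.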
# Hits are given with their value; – = inactive; ? = inconclusive; · = no result given; ! = a repeat was not active; [ ] = remark or other dose. Hits are enriched below; roughly 3% of the tested compounds scored in any of these assays. The call rests on the fitted dose curve; in most records, active means well fitted curve in the direction sought with a large enough effect; inconclusive means small, poorly fitted or top-dose-only effect, or another doubt; inactive means no such curve, though single readings can be large; an effect the other way counts as inactive or inconclusive.
SMILES,KAT2A inh,PLK1 PBD block,ALOX12 inh,VDR inhibitor
CN(C)S(=O)(=O)N1CC=C(c2c[nH]c3ccccc23)CC1,·,·,18µM,·
O=C(Cc1c[nH]c2ccccc12)Nc1ccc(F)c(F)c1,·,·,–,·
O=[N+]([O-])c1ccc(Nc2nc(N/N=C/c3cccc(F)c3)nc(N3CCCC3)n2)cc1,–,–,?,–
Cc1ccc(S(=O)(=O)N(CC(=O)NCCSCc2ccco2)c2cc(C)ccc2C)cc1,·,–,40µM,–
O=C(O)c1ccccc1NS(=O)(=O)c1ccc(N/N=C/c2ccc(O)c(O)c2)c([N+](=O)[O-])c1,·,?,?,–
Cc1ccc(C)n1C1C(=O)N(Cc2ccc(C(C)C)cc2)c2ccc(OC(F)(F)F)cc21 (stereo not drawn),·,·,16µM,·
O=C(OCC(=O)N1CCCc2ccccc21)c1ccc2c(c1)S(=O)(=O)c1ccccc1C2=O,·,·,–,·
c1cc2c(cc1-c1csc(NNC3=NCCCCC3)n1)OCCO2,?,18.9µM,?,?
CCOc1ccccc1CN1CCCC12Cc1ccccc1CNC2=O (stereo not drawn),·,·,–[6.33 µM],·
O=C(NCCO)c1ccc2nc(-c3ccco3)c(-c3ccco3)nc2c1,–,16.8µM,?,35.5µM
COc1ccc(NC(=O)c2cc(CN3C(=O)c4ccccc4C3=O)ccc2OC)cn1,–,27µM,–,–
O=C(CSc1nnc(-c2ccc3c(c2)OCO3)o1)Nc1ccc2c(c1)OC1(CCCC1)O2,·,·,–,·
O=C(c1ccccc1F)N1CCN(c2cccc(C(F)(F)F)c2)CC1,–,–,–,–
COc1ccc(Cl)cc1NC(=S)N(CCCN1CCOCC1)Cc1cn(C)c2ccccc12,–,6µM,–,?
CC1(C)CC(=O)c2sc(NC(=O)CN3CCCCC3)nc2C1,–,–,32µM,–
N#CC1(NC(=O)CSc2c(Cl)cccc2Cl)CCCCC1,·,·,14µM,·
CCN(CC)S(=O)(=O)c1ccc(C(=O)NCc2n[nH]c(=S)n2Cc2ccccc2)cc1,–,–,25.1µM,–
CNC(=O)c1ccc(-c2nc(CN3CCN(C(=O)Nc4ccccc4Cl)CC3)c(C)o2)cc1,·,·,–,·
O=c1oc2ccccc2c(NCc2ccccc2)c1NS(=O)(=O)c1ccc(F)c(F)c1,·,·,–,·
COc1ccc(C(=O)N2CCC3(CC2)NC(=O)N(c2ccccc2Cl)N3)cc1F,·,·,1.3µM,·
O=C1/C(=C\c2ccc(-c3ccccc3[N+](=O)[O-])o2)C(c2ccccc2)=NN1c1ccccc1,–,3.36µM,–,–
CC(=O)Nc1ccc(CN2CCn3c(nn(-c4ccc(Cl)cc4)c3=O)C2)cc1,·,·,–[6.33 µM],·
CCCC(NC(=O)COc1cc2c(c3oc(=O)cc(C)c13)CCC(C)(C)O2)C(=O)O (stereo not drawn),?,–,–,–
COc1ccc(S(N)(=O)=O)cc1N(C)S(=O)(=O)c1ccccc1,–,27µM,–,?
O=C1ON=C(c2ccc(Cl)c([N+](=O)[O-])c2)/C1=C/c1cccc([N+](=O)[O-])c1O,–,–,–,–
SMILES,KAT2A inh,PLK1 PBD block,ALOX12 inh,VDR inhibitor
Cc1ccc(/C=C/C(=O)O)c(C)c1,·,·,–,·
CC(NC(=O)CNC(=O)OCc1ccccc1)C(N)=O (stereo not drawn),·,·,–,·
COCCn1cc(C(=O)NCCc2ccc(S(N)(=O)=O)cc2)ccc1=O,·,·,–,·
CC(C)/C=C(/C(=O)c1ccc(Cl)cc1Cl)n1cncn1,–,–,?,?
NS(=O)(=O)c1ccc(N=Nc2ccc(=O)[nH]c2O)cc1,–,27µM,?,–
Cc1ccc(S(=O)(=O)N2CCN(C(=O)c3cc4cc(C)ccc4nc3C)CC2)c(C)c1,·,·,–,·
Cc1ccc(C(=O)NN2C(=O)CSC2=S)cc1,–,–,–,–
Fc1ccc(Nc2ccnc(-c3ccoc3)n2)cc1,–,·,?,25µM
COCCNC(=S)NNc1ccccc1[N+](=O)[O-],–,15µM,?,?
CCCC1=[N+](CC)CCn2c(C)ccc21,–,–,20µM,–
COc1cc(/C=C2/C(=O)NN(c3ccc(Cl)cc3)C2=O)ccc1OC(=O)c1ccco1,?,2.67µM,8.91µM,?
COc1cccc(CNC(=O)[C@H](C)NC(=O)C2CCN(S(=O)(=O)c3ccccc3)CC2)c1,–,27µM,–,?
CCOC(=O)c1c(-c2ccccc2)csc1NC(=O)CSc1ccccc1,–,–,–,–
C/C(=N\N1C(=O)CSC1=S)c1ccc(Br)cc1,–,5.3µM,?,?
CCOc1ccc(-n2ccnc(NCc3ccccc3)c2=O)cc1,·,·,–,·
O=C(CCc1cccnc1)Nc1nc(-c2ccc3c(c2)CCO3)cs1,·,·,–,·
COc1ccc(C(C)=O)cc1CSCc1coc(-c2ccc(F)cc2)n1,·,·,–,·
Cc1cc(C)c2[nH]c(=S)cc(C)c2c1,–,?,6.3µM!,–
CCOC(=O)c1c(NC(=O)c2cc(C)on2)sc(C)c1C,–,·,–,79µM
Cc1ccc(/C=C2\C(=O)ON=C2c2ccccc2)o1,–,?,?,?
O=C(Nc1nc(-c2ccccc2)cs1)c1ccccc1F,–,–,–,–
Cc1cscc(C)c1=S,·,–,18µM,·
CN(C)C(=O)c1ccc(NC(=O)COc2ccccc2-c2ccccc2)cc1,·,·,–,·
CC(O)c1cccc(-c2ccc(CN3C[C@]4(CO)O[C@@H](CO)C[C@@H]4S3(=O)=O)cc2)c1 (stereo partly drawn),–,27µM,–,?
O=C(NCc1cccs1)c1ccc(S(=O)(=O)N2CCCCC2)cc1,–,13µM,–,?
SMILES,KAT2A inh,PLK1 PBD block,ALOX12 inh,VDR inhibitor
CC(=O)c1cc(CC=C(C)C)c(O)cc1O,–,30µM,–,–
Cc1ccc2oc(-c3cc(NC(=O)/C=C/c4ccco4)ccc3Cl)nc2c1,–,·,?,–
O=C1NC(=S)SC1=Cc1ccc(Cl)cc1,·,?,22.4µM,–
O=C(Nc1cc(S(=O)(=O)N2CCCCC2)ccc1O)c1ccccc1NS(=O)(=O)c1ccc(F)cc1,–,27µM,?,–
COC(=O)C(C)Oc1ccc2c(=O)c(-c3ccc(Br)cc3)c(C)oc2c1 (stereo not drawn),·,·,–,·
CCCCC(=O)N/N=C/c1ccc(-c2ccc([N+](=O)[O-])cc2)o1,–,–,–,–
CCCCC1OC23CCCCC2C(C#N)(C#N)C1(C#N)C(=N)O3 (stereo not drawn),–,–,–,–
O=C(NCC1CC1)c1ccc(Nc2nc3ccc(Br)cc3[nH]2)cc1,–,11µM,?,–
O=[N+]([O-])c1ccccc1COc1ccc(Cl)c2cccnc12,–,24µM,–,–
Cc1nc(C)c(C(=O)NCc2ccccc2Cl)o1,–,21µM,–,–
S=C(NCc1ccccc1)N1CCn2cccc2C1c1ccncc1 (stereo not drawn),–,17µM,–,–
COC[C@@H]1CN(S(=O)(=O)c2cccc(C)c2)C[C@H]1c1nc(C)no1,·,·,45µM,·
